# Experimental data reported in the supplement of paper PMC12282887.
# ± gives the standard deviation of the averaged measurements.
# Key:
# Experiment in all cases: promoter activity interaction Z-score (Lux/OD deviation from empty-vector control); higher = stronger promoter induction by the compound
# [1] = tested on: E. coli BW25113 acrABp lux reporter
# Outline: (§1)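 Wild-type E. coli BW25113 and three single-gene deletion strains, each carrying a low-copy luxCDABE promoter reporter, were grown at 37°C in 40 µl LB Lennox per well of a 384-well plate. Every compound was applied at four 1:2 dilutions in biological duplicates, and OD600 and luminescence were read every 30 min for 12 h. Integration covered 0–8 h for wild type and 1–9 h for deletion strains, and wells under 10% of the median growth value were removed. Scores are Z-transformed residuals of growth-normalised luminescence fitted against a control.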
# [2] = tested on: E. coli BW25113 micFp lux reporter
# Outline: as §1
# [3] = tested on: E. coli BW25113 ompFp lux reporter
# Outline: as §1
# [4] = 7 µg/ml, genetic background: wild type
# [5] = 7 µg/ml, genetic background: ΔmarA
# [6] = 7 µg/ml, genetic background: Δrob
# [7] = 7 µg/ml, genetic background: ΔsoxS
# [8] = 14 µg/ml, genetic background: wild type
# [9] = 14 µg/ml, genetic background: ΔmarA
# [10] = 14 µg/ml, genetic background: Δrob
# [11] = 14 µg/ml, genetic background: ΔsoxS
# [12] = 28 µg/ml, genetic background: wild type
# [13] = 28 µg/ml, genetic background: ΔmarA
# [14] = 28 µg/ml, genetic background: Δrob
# [15] = 28 µg/ml, genetic background: ΔsoxS
# [16] = 56.1 µg/ml, genetic background: wild type
# [17] = 56.1 µg/ml, genetic background: ΔmarA
# [18] = 56.1 µg/ml, genetic background: Δrob
# [19] = 56.1 µg/ml, genetic background: ΔsoxS
smiles,measurement,setting,value
COc1cc(NS(=O)(=O)c2ccc(N)cc2)ncn1 [Sulfamonomethoxine],promoter activity interaction Z-score,[1]; [4],-0.0629 ± 0.12
same,promoter activity interaction Z-score,[1]; [5],-0.0827 ± 0.19
same,promoter activity interaction Z-score,[1]; [6],-0.194 ± 0.069
same,promoter activity interaction Z-score,[1]; [7],-0.131 ± 0.45
same,promoter activity interaction Z-score,[1]; [8],-0.0954 ± 0.051
same,promoter activity interaction Z-score,[1]; [9],0.444 ± 0.69
same,promoter activity interaction Z-score,[1]; [10],0.0478 ± 0.2
same,promoter activity interaction Z-score,[1]; [11],-0.102 ± 0.4
same,promoter activity interaction Z-score,[1]; [12],0.289 ± 0.03
same,promoter activity interaction Z-score,[1]; [13],0.686 ± 0.39
same,promoter activity interaction Z-score,[1]; [14],0.139 ± 0.014
same,promoter activity interaction Z-score,[1]; [15],-0.0503 ± 0.27
same,promoter activity interaction Z-score,[1]; [16],0.594 ± 0.059
same,promoter activity interaction Z-score,[1]; [17],1.43 ± 0.56
same,promoter activity interaction Z-score,[1]; [18],1.32 ± 0.6
same,promoter activity interaction Z-score,[1]; [19],0.654 ± 0.63
same,promoter activity interaction Z-score,[2]; [4],-0.11 ± 0.081
same,promoter activity interaction Z-score,[2]; [5],-0.104 ± 0.066
same,promoter activity interaction Z-score,[2]; [6],0.00985 ± 0.087
same,promoter activity interaction Z-score,[2]; [7],-0.0124 ± 0.09
same,promoter activity interaction Z-score,[2]; [8],0.129 ± 0.024
same,promoter activity interaction Z-score,[2]; [9],-0.112 ± 0.13
same,promoter activity interaction Z-score,[2]; [10],-0.0554 ± 0.081
same,promoter activity interaction Z-score,[2]; [11],0.0346 ± 0.00076
same,promoter activity interaction Z-score,[2]; [12],-0.113 ± 0.28
same,promoter activity interaction Z-score,[2]; [13],0.0381 ± 0.13
same,promoter activity interaction Z-score,[2]; [14],-0.0788 ± 0.15
same,promoter activity interaction Z-score,[2]; [15],-0.00695 ± 0.03
same,promoter activity interaction Z-score,[2]; [16],0.345 ± 0.27
same,promoter activity interaction Z-score,[2]; [17],-0.0779 ± 0.035
same,promoter activity interaction Z-score,[2]; [18],0.446 ± 0.3
same,promoter activity interaction Z-score,[2]; [19],0.145 ± 0.15
same,promoter activity interaction Z-score,[3]; [4],0.897 ± 1
same,promoter activity interaction Z-score,[3]; [5],0.44 ± 0.78
same,promoter activity interaction Z-score,[3]; [6],0.229 ± 0.2
same,promoter activity interaction Z-score,[3]; [7],0.152 ± 0.17
same,promoter activity interaction Z-score,[3]; [8],0.907 ± 0.69
same,promoter activity interaction Z-score,[3]; [9],0.36 ± 0.52
same,promoter activity interaction Z-score,[3]; [10],0.708 ± 0.82
same,promoter activity interaction Z-score,[3]; [11],0.102 ± 0.078
same,promoter activity interaction Z-score,[3]; [12],1.05 ± 0.98
same,promoter activity interaction Z-score,[3]; [13],1.11 ± 0.74
same,promoter activity interaction Z-score,[3]; [14],0.731 ± 0.18
same,promoter activity interaction Z-score,[3]; [15],0.341 ± 0.13
same,promoter activity interaction Z-score,[3]; [16],2.04 ± 0.99
same,promoter activity interaction Z-score,[3]; [17],2.09 ± 0.78
same,promoter activity interaction Z-score,[3]; [18],2.95 ± 1.7
same,promoter activity interaction Z-score,[3]; [19],1.94 ± 0.43
